From PubChem
pPAFAH FP inh = inhibitors of human plasma PAF acetylhydrolase (pPAFAH) | Q13093 | inhibition, % at 3.39 µM | recombinant pPAFAH, FP-rhodamine probe fluorescence polarization | 1.5% of 330,000 active;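 active = inhibition above the mean inhibition across the screen plus 3 SD, cut at about 25% in these data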;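 also: inhibitors block binding of the rhodamine activity-based probe so polarization drops; 0% = enzyme with DMSO and 100% = wells lacking pPAFAH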
PP5 primary = PP5 (human) phosphatase inhibition. AID 1987. 0.18% of 320,000 active. purified PP5c, OMFP substrate fluorescence. P53041. inhibition, % at 6.7 µM;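 active = inhibition above the campaign's mean inhibition across all tested compounds plus 3 SD, cut at about 9.5% in these data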;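 also: 0% = DMSO only and 100% = 100 µM cantharidin control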
PAFAH1B2 inh = PAFAH1B2 (human) inhibition. P68402. recombinant PAFAH1B2, FP-rhodamine activity probe, fluorescence polarization. inhibition, % at 3.39 µM. 1.2% of 340,000 active. AID 492953;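 active = inhibition above the mean of all tested compounds plus 3 SD, cut at about 24% in these data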;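 also: 0% = enzyme with DMSO and 100% = wells lacking PAFAH1B2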
Target sequence (P68402 whole entry, looked up): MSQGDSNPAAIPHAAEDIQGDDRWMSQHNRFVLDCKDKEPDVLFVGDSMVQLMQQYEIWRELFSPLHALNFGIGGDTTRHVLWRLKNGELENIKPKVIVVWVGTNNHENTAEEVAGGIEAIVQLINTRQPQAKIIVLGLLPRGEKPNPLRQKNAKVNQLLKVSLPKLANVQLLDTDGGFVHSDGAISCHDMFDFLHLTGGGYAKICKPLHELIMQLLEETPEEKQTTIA
PP1 inh = blocks human PP1-alpha phosphatase, a PP5 counter-screen; P62136; purified PP1alpha, OMFP fluorescence; inhibition, % at 6.7 µM; 0.9% of 320,000 active;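 active = inhibition above the mean inhibition of all tested compounds plus 3 SD, computed separately for each screening campaign, cut at about 15% in these data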
Target sequence (P62136 whole entry, looked up): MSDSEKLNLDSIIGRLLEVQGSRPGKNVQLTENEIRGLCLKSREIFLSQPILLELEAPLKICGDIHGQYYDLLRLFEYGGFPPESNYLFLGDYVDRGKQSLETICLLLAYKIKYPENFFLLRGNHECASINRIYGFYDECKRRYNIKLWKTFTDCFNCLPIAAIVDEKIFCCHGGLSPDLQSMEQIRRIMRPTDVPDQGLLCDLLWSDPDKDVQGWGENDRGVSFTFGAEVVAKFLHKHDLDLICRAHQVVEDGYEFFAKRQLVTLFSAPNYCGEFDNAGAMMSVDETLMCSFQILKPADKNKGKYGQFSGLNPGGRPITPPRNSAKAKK
PAFAH1B3 FP inh = inhibitors of human PAFAH1B3 | 0.28% of 340,000 active | inhibition, % at 3.39 µM | Q15102 | recombinant PAFAH1B3, FP-rhodamine probe, fluorescence polarization;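 active = inhibition above the screen-wide average of all tested compounds plus 3 SD, cut at about 25% in these data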;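 also: 0% = enzyme with DMSO only and 100% = wells lacking PAFAH1B3 protein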
PAFAH2 FP inh = PAFAH2 (human) inhibition | Q99487 | AID 492956 | inhibition, % at 3.39 µM | recombinant PAFAH2, FP-rhodamine activity probe, fluorescence polarization | 0.99% of 340,000 active;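 active = inhibition above the mean over all tested compounds plus 3 SD, cut at about 30% in these data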;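 also: inhibitors block probe labeling of enzyme so polarization drops; 0% = enzyme with DMSO and 100% = wells lacking PAFAH2 protein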
Numbers without * were called inactive; ! = a repeat was not active. Only some compounds are listed: those with a hit (about 3.4% of all), similar ones and a draw of the others.

What do the screens show for `O=S(=O)(c1ccc(F)cc1)N1CCN(C(=S)NCCc2ccccc2)CC1`?
pPAFAH FP inh: 5; PP5 primary: 5; PAFAH1B2 inh: 24*; PP1 inh: 5; PAFAH1B3 FP inh: 3; PAFAH2 FP inh: -2

How did NS(=O)(=O)c1ccc(NC(=O)C2(c3ccccc3)CCCC2)cc1 do in these assays?
pPAFAH FP inh: 0; PP5 primary: 3; PAFAH1B2 inh: 27*; PP1 inh: 0; PAFAH1B3 FP inh: 10; PAFAH2 FP inh: 0

How did N#Cc1c(Nc2ccccc2)sc(C(=O)c2ccc(F)cc2)c1N do in these assays?
pPAFAH FP inh: 17; PP5 primary: 1; PAFAH1B2 inh: 30*; PP1 inh: 1; PAFAH1B3 FP inh: 6; PAFAH2 FP inh: 7

How did O=C(COC(=O)c1cnccn1)Nc1cc(S(=O)(=O)N2CCOCC2)ccc1Cl do in these assays?
pPAFAH FP inh: -1; PAFAH1B2 inh: 6; PAFAH1B3 FP inh: 3; PAFAH2 FP inh: -4

What do the screens show for `CC(C)(c1ccc(O)c([N+](=O)[O-])c1)c1ccc(O)c([N+](=O)[O-])c1`?
PAFAH1B2 inh: 26*; PAFAH1B3 FP inh: 1; PAFAH2 FP inh: 1

What do the screens show for `CC(/C=C1\SC(=S)N(NS(=O)(=O)c2ccc(C)cc2)C1=O)=C\c1ccccc1`?
pPAFAH FP inh: 14; PP5 primary: -5; PAFAH1B2 inh: 28*; PP1 inh: 16*; PAFAH1B3 FP inh: 4; PAFAH2 FP inh: 4

What do the screens show for `O=C(NCc1cccc(Cl)c1)C1CCC(=O)N(CCN2CCOCC2)C1` (configuration not stated)?
pPAFAH FP inh: 2; PP5 primary: 0; PAFAH1B2 inh: 6; PP1 inh: 0; PAFAH1B3 FP inh: 8; PAFAH2 FP inh: 1

Results for COc1ccc(-n2nnnc2SCC(N)=O)cc1 ?
pPAFAH FP inh: 6; PP5 primary: 2; PAFAH1B2 inh: 2; PP1 inh: -1; PAFAH1B3 FP inh: 1; PAFAH2 FP inh: -1

What do the screens show for `O=c1[nH]c(C2CCN(S(=O)(=O)c3ccc4c(c3)OCCO4)CC2)nc2c1nnn2Cc1ccccc1F`?
pPAFAH FP inh: -1; PP5 primary: 3; PAFAH1B2 inh: 9; PP1 inh: 5; PAFAH1B3 FP inh: 0; PAFAH2 FP inh: 3

Results for O=C(NC1CCN(S(=O)(=O)c2cccc([N+](=O)[O-])c2)CC1)C1CCCCC1 ?
pPAFAH FP inh: 1; PP5 primary: 2; PAFAH1B2 inh: 5; PP1 inh: 16*; PAFAH1B3 FP inh: 5; PAFAH2 FP inh: 2

What do the screens show for `CN(C)c1ccc(N=Nc2ccc(S(=O)(=O)O)cc2)c2ccccc12`?
pPAFAH FP inh: 30*; PP5 primary: 3; PAFAH1B2 inh: 3; PP1 inh: 0; PAFAH1B3 FP inh: 4; PAFAH2 FP inh: 13

What do the screens show for `COc1ccccc1-c1nnc2sc(-c3ccc(N(C)C)cc3)nn12`?
pPAFAH FP inh: 12; PP5 primary: 3; PAFAH1B2 inh: -3; PP1 inh: 1; PAFAH1B3 FP inh: 6; PAFAH2 FP inh: 3

How did CC1CCN(C(=O)CNS(=O)(=O)c2ccc(Br)s2)CC1 do in these assays?
pPAFAH FP inh: 9; PP5 primary: -1; PAFAH1B2 inh: 23; PP1 inh: -6; PAFAH1B3 FP inh: 1; PAFAH2 FP inh: 14

What do the screens show for `CN(C(=O)COC(=O)c1cc(-c2ccccc2Cl)nc2ccccc12)C1CCS(=O)(=O)C1` (configuration not stated)?
pPAFAH FP inh: 27*; PP5 primary: -3; PAFAH1B2 inh: 0; PP1 inh: -2; PAFAH1B3 FP inh: 4; PAFAH2 FP inh: -1

How did COc1cccc(C(=O)CN2CCN(S(=O)(=O)c3ccc(Br)cc3)CC2)c1 do in these assays?
pPAFAH FP inh: 5; PP5 primary: 1; PAFAH1B2 inh: 29*; PP1 inh: 2; PAFAH1B3 FP inh: -1; PAFAH2 FP inh: -2

Results for O=S(=O)(NCc1csc(-c2cccs2)n1)c1cccc(C(F)(F)F)c1 ?
pPAFAH FP inh: 3; PP5 primary: 1; PAFAH1B2 inh: 8; PP1 inh: -2; PAFAH1B3 FP inh: 12; PAFAH2 FP inh: 13

Results for CCOc1ccc(NC(=O)CN(C)C(=O)c2cc(C3CC3)nn2-c2ccccc2)cc1OCC ?
PAFAH1B2 inh: -2; PAFAH1B3 FP inh: 3; PAFAH2 FP inh: 2

How did O=C(O)C[C@H]1c2cc(F)ccc2S(=O)(=O)N1C1CCN(Cc2ccccc2)CC1 do in these assays?
pPAFAH FP inh: 6; PP5 primary: 1; PAFAH1B2 inh: -2; PP1 inh: -2; PAFAH1B3 FP inh: 21; PAFAH2 FP inh: -2

How did Cc1cccc(NS(=O)(=O)c2cccc(C(=O)NCCCN3CCCC3=O)c2)c1 do in these assays?
pPAFAH FP inh: 28*; PP5 primary: 3; PAFAH1B2 inh: 6; PP1 inh: -2; PAFAH1B3 FP inh: 0; PAFAH2 FP inh: -2

How did CSc1nc2ncncc2[nH]1 do in these assays?
PAFAH1B2 inh: 1; PAFAH1B3 FP inh: 7; PAFAH2 FP inh: 7

How did CCCNC(=O)COc1ccc(S(=O)(=O)Nc2ccc(C)cc2)cc1 do in these assays?
pPAFAH FP inh: 30*; PP5 primary: 2; PAFAH1B2 inh: 7; PP1 inh: 2; PAFAH1B3 FP inh: 0; PAFAH2 FP inh: -5

What do the screens show for `COC1=C(N)C(=O)c2nc(C)ccc2C1=O`?
PAFAH1B2 inh: 27*; PAFAH1B3 FP inh: 63*; PAFAH2 FP inh: 18

Results for Nc1c(Cl)cc(N=Nc2ccccc2)cc1Cl ?
PAFAH1B2 inh: 2; PAFAH1B3 FP inh: 11; PAFAH2 FP inh: -3

How did CC(NC(=O)N1CCN(c2ccccc2F)CC1)c1ccc(F)c(F)c1 (configuration not stated) do in these assays?
pPAFAH FP inh: 6; PP5 primary: 3; PAFAH1B2 inh: -1; PP1 inh: 0; PAFAH1B3 FP inh: 3; PAFAH2 FP inh: 23

How did O=C(Nc1ccccc1-c1nc2ccccc2[nH]1)c1ccc(S(=O)(=O)N2CCCCC2)cc1 do in these assays?
PAFAH1B2 inh: -23; PAFAH1B3 FP inh: -32; PAFAH2 FP inh: -50

How did C#CCN1C(=O)S/C(=C\c2ccc(-c3ccc(C(=O)O)cc3C)o2)C1=O do in these assays?
pPAFAH FP inh: 31*; PP5 primary: 1; PAFAH1B2 inh: 5; PP1 inh: 3; PAFAH1B3 FP inh: 3; PAFAH2 FP inh: 6

What do the screens show for `CC(C)(C)NC(=O)C12CC3CC(CC(Cl)(C3)C1)C2`?
pPAFAH FP inh: 4; PP5 primary: 0; PAFAH1B2 inh: 17; PP1 inh: -4; PAFAH1B3 FP inh: 1; PAFAH2 FP inh: -1

What do the screens show for `CCOC(=O)c1c(C)oc2c1cc(NS(=O)(=O)c1ccc(C(=O)O)cc1)c1ccccc12`?
pPAFAH FP inh: 29*; PP5 primary: 0; PAFAH1B2 inh: 4; PP1 inh: 2; PAFAH1B3 FP inh: 7; PAFAH2 FP inh: 10
